An excerpt weighted towards active compounds, which were near 1% of everything screened.
BioA inh – M. tuberculosis BioA enzyme inhibitors, primary screen, biochemical, plate reader, single point, HTS. 7,8-diaminopelargonic acid synthase BioA (Mycobacterium tuberculosis). purified M. tuberculosis BioA enzyme. inhibition, % at 9.99 µM. 0.096% of 360,000 active. AID 602481, 2012; in the data active = inhibition above about 40%
MazEF act – activators of E. coli MazEF toxin-antitoxin RNase, primary screen, biochemical, fluorescence, uHTS; FAM/BHQ RNA-DNA oligo cleavage fluorescence, 5 h; activation, % at 20 µM; 0.32% of 350,000 active; AID 504720, 2011; in the data active = activation above about 50%
Target sequence (P0AE70 whole entry, looked up): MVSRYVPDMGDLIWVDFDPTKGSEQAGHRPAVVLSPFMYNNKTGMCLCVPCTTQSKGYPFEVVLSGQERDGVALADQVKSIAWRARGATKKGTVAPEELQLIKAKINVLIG
Y pestis TopoI – Yersinia pestis topoisomerase I inhibitors, primary screen, biochemical, cleavage product accumulation, plate reader, single point. DNA topoisomerase I (Yersinia pestis CO92). Y. pestis Topo-I cleavage product accumulation. activity, % at 10 µM. 0.064% of 360,000 active. AID 504884, 2011; in the data active = activity above about 50%, passing the limit was not always enough
FadD28 FP inh – inhibitors of FadD28 bisubstrate probe binding, primary screen, biochemical, fluorescence polarization, single point; Mycobacterium tuberculosis FadD28 fatty-acid-AMP ligase; inhibition, % at 12.5 µM; 0.22% of 360,000 active; AID 588549, 2011; in the data active = inhibition above about 8.5%, passing the limit was not always enough
VHR inh abs – VHR1 phosphatase inhibitors, primary screen, biochemical, absorbance, uHTS. inhibition, % at 13.3 µM. AID 1654, 2009. Dual specificity protein phosphatase 3 (Homo sapiens), P51452. 0.52% of 290,000 active. recombinant VHR phosphatase, pNPP absorbance; in the data active = inhibition above about 50%
Target sequence (P51452 whole entry, looked up): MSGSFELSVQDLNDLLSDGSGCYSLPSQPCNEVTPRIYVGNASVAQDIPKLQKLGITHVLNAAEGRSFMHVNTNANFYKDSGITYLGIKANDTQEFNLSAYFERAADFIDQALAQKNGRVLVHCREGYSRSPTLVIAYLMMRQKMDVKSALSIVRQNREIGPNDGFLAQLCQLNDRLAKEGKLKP
TcdB inh – TcdB glycohydrolase inhibitors, primary screen, biochemical, single point, plate reader | Toxin B (Clostridioides difficile), P18177 | TcdB glycohydrolase enzymatic assay | inhibition, % at 9.99 µM | 0.24% of 350,000 active | AID 652162, 2013; in the data active = inhibition above about 10%
Large screens that a line does not name were inactive.

CCn1cc(/C=c2/sc3n(c2=O)C2c4ccccc4OC(C)(N=3)C2C(=O)OC)c(C)n1 (stereo not given)	VHR inh abs 53 (no result: BioA inh)
CN(CC(=O)Nc1ccccc1Br)c1ncnc2sccc12	MazEF act 57
CCC(=O)N[C@@H]1CC[C@@H](CCn2cc(CN(C)C)nn2)O[C@H]1CO	none (no result: MazEF act, Y pestis TopoI, FadD28 FP inh, VHR inh abs)
CC[C@]12c3[nH]c4ccc(OC)cc4c3CCN1C(=O)C(CC(=O)NCCCOC)C[C@@H]2C(=O)N1CCN(C(=O)C2CC2)CC1 (stereo not given in full)	MazEF act 75 (no result: VHR inh abs)
CCCCCCCCCCCC1=C(O)C(=O)C=C(O)C1=O	none (no result: VHR inh abs, TcdB inh)
CCN1C/C(=C/c2ccc(N3CCOCC3)cc2)C(=O)/C(=C/c2ccc(N3CCOCC3)cc2)C1	none (no result: BioA inh)
C[n+]1cn(Cc2ccc(C#N)cc2)c2ccccc21	VHR inh abs 53
CC(=O)Nc1ccc(C2=NN(C)C(=NCc3ccccc3)SC2)cc1	VHR inh abs 51 (no result: BioA inh)
O=C(O)CN1C(=O)/C(=C\c2cn(CC(=O)N3CCOCC3)c3ccccc23)SC1=S	MazEF act 191 (no result: BioA inh)
COc1cccc(O)c1CN1CCC(C(=O)Nc2ccc(Oc3cccnc3)cc2)CC1	none
COc1cccc(OC)c1C(=O)Nc1ccc(NC(=O)c2ccco2)cc1	none (no result: TcdB inh)
O=C1C(=O)C(Cl)=C(Cl)C(Cl)=C1Cl	FadD28 FP inh 11 (no result: MazEF act, Y pestis TopoI, VHR inh abs, TcdB inh)
NC(=O)Nc1ccc(Nc2ccccc2)cc1	TcdB inh 15 (no result: BioA inh)
O=C(Nc1cccc(F)c1)N[C@@H]1CC[C@H](CCNS(=O)(=O)c2cccc(Cl)c2)O[C@H]1CO	none (no result: MazEF act, Y pestis TopoI, FadD28 FP inh, VHR inh abs)
O=C(CSc1nnc(SCc2ccc(Cl)cc2)s1)N/N=C/c1c[nH]c2ccccc12	MazEF act 64 (no result: BioA inh, VHR inh abs, TcdB inh)
CCN(CC)c1ccc(NC(=O)CCS(=O)(=O)c2ccc(Br)cc2)c(C)c1	VHR inh abs 52.3
CCOc1cc(/C=N/NC(=O)c2cccnc2)ccc1O	BioA inh 41
O=C(Nc1ccccc1F)N[C@@H]1CC[C@H](CCNC(=O)C2CCC2)O[C@H]1CO	none (no result: MazEF act, Y pestis TopoI, FadD28 FP inh, VHR inh abs)
CCC(=O)Nc1ccc2c(c1)C(=O)N(C)C[C@H](OC)[C@@H](C)CN(C(=O)c1ccc(F)cc1)[C@@H](C)CO2	none (no result: MazEF act, Y pestis TopoI, FadD28 FP inh, VHR inh abs)
C/C=C/c1ccc([C@H]2[C@@H](CO)N(CC3CCCC3)[C@H]2CNC(C)=O)cc1	none (no result: BioA inh, MazEF act, Y pestis TopoI, FadD28 FP inh, VHR inh abs)
C/C=C/c1cnc2c(c1)C(=O)N([C@H](C)CO)C[C@@H](C)[C@@H](CN(C)C(=O)C1CC1)O2	none (no result: MazEF act, Y pestis TopoI, FadD28 FP inh, VHR inh abs, TcdB inh)
C=CCn1c(CNC(=O)c2cccs2)nnc1SCC(=O)c1ccc(Br)cc1	MazEF act 70.5 (no result: TcdB inh)
N#Cc1cc2ccccc2nc1SCC(=O)Nc1ccccc1N1CCOCC1	MazEF act 51 (no result: TcdB inh)
O=C(COc1ccccc1)N=C1SC2CS(=O)(=O)CC2N1CCc1ccccc1 (stereo not given)	none
CC(C)COC(=O)n1ccc(C(=O)N2CCCCC2)n1	VHR inh abs 51.2 (no result: TcdB inh)
CC(=O)NC(Cc1cc(C)ccc1C)C(=O)N1CCN(C(=O)c2ccc([N+](=O)[O-])cc2)CC1 (stereo not given)	VHR inh abs 54
O=C1NC(=S)SC1=Cc1ccc(Cl)cc1	none (no result: VHR inh abs)
O=c1c2ccccc2[nH]c(=S)n1-c1cccnc1	none (no result: BioA inh, Y pestis TopoI, FadD28 FP inh)
O=C(c1ccc(F)cc1)N1C[C@H]2[C@@H](c3ccccc31)[C@@H](CO)N2Cc1ccc2c(c1)OCO2	none (no result: MazEF act, Y pestis TopoI, FadD28 FP inh, VHR inh abs)
CCOC(=O)N1CC=C2C(C#N)=C(N)C(C#N)(C#N)[C@H](c3cccs3)C2C1 (stereo not given in full)	none (no result: TcdB inh)
COc1cccc(C(=O)Cn2c(=O)n(CCC(=O)NCC3CCCO3)c(=O)c3cc(OC)c(OC)cc32)c1 (stereo not given)	none (no result: BioA inh)
COc1ccc(CCNC(=O)COc2ccc3c(C)cc(=O)oc3c2)cc1	none (no result: VHR inh abs)
O=C(CSc1nc2ccccc2o1)N/N=C/c1ccco1	none
O=C(NC(Cc1ccccc1)c1ccc2c(c1)OCCCO2)c1ccccc1F (stereo not given)	VHR inh abs 52 (no result: TcdB inh)
CC(Oc1ccc(Cl)cc1Cl)C(=O)Nc1cccc(O)c1 (stereo not given)	none
CC1(c2ccc(OC(F)F)cc2)NC(=O)N(CC(=O)Nc2ccc3[nH]c(=O)[nH]c3c2)C1=O (stereo not given)	FadD28 FP inh 12 (no result: VHR inh abs)

Screening results deposited in PubChem by several laboratories.
